Compound activity: PubChem BioAssay, National Center for Advancing Translational Sciences (NCATS)
TRHR ag: qHTS for Small Molecule Agonists and Allosteric Enhancers of Human TRH Receptor: Primary Screen for Agonists | TRHR cells, calcium flux fluo-8, FDSS agonist mode | activation, % at 2 µM | Thyrotropin-releasing hormone receptor (Homo sapiens), P34981 | AID 493084, 2011 | hit rate 0.18% among 360,000; further: 0% is about no effect
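Steps: seed TRHR cells overnight; add fluo-8 no-wash Ca dye, RT 30 min–1.5 h; record 10 s baseline; pin-transfer compounds; monitor fluorescence 1 cycle/s for the agonist window. Calcium increases flag candidate agonists.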
D1 potentiator: Potentiators of Human D1 Dopamine Receptor: qHTS | hit rate 0.036% among 360,000 | D(1A) dopamine receptor (Homo sapiens), P21728 | AID 504651, 2011 | potentiation, % at 10 µM | HEK293 TREx D1 cells, calcium flux, dopamine EC20 potentiation; in the data active means potentiation above about 30%; further: 0% is about no effect
Target sequence (P21728 whole entry, looked up): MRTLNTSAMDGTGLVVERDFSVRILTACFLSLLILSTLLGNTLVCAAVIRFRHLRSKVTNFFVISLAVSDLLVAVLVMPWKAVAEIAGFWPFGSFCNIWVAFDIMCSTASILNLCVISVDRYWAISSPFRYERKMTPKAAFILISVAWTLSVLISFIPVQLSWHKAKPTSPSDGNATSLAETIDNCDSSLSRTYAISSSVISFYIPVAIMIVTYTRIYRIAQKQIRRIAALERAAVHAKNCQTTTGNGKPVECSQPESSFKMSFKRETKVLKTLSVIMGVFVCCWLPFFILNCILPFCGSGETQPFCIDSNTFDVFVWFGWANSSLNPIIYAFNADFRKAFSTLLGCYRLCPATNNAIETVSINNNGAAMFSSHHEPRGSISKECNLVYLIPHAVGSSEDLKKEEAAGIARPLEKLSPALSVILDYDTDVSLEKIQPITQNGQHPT
TRHR enhancer: qHTS for Small Molecule Agonists and Allosteric Enhancers of Human TRH Receptor: Primary Screen for Enhancers; AID 493056, 2011; TRHR cells, fluo-8 calcium fluorescence, EC20 TRH enhancement; Thyrotropin-releasing hormone receptor (Homo sapiens), P34981; hit rate 0.66% among 360,000; enhancement, % at 2 µM; in the data active means enhancement above about 30%; further: 0% is about no effect
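Enhancer read-out: after compound pinning and an initial kinetic agonist-mode read, an EC20 of TRH (10 nM final) was injected and fluo-8 calcium signal (Ex 480/Em 530) followed at 1 s/cycle for 100 cycles in TRHR-expressing cells.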
D1 agonist: Allosteric Agonists of the Human D1 Dopamine Receptor: qHTS | HEK293 T-REx D1 cells, calcium flux, agonist mode | D(1A) dopamine receptor (Homo sapiens), P21728 | activation, % at 2 µM | hit rate 1% among 360,000; further: 0% is about no effect
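Tetracycline-induced HEK293 TREx D1 cells, force-coupled to calcium signalling, were dye-loaded with a no-wash calcium kit. Compound was pin-added after a 10 s baseline. Fluorescence was read kinetically at 1 cycle/s for 180 s, with calcium rises flagged as agonism.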
USP1-UAF1 inh: Inhibitors of USP1/UAF1: Primary Screen; Ubiquitin carboxyl-terminal hydrolase 1 (Homo sapiens), O94782; recombinant USP1/UAF1, Ub-Rhodamine cleavage fluorescence; Potency, µM (top dose mostly 57.1 µM), for the others: at the top dose activity change, negative = inhibition, most hits filed as inhibitors; hit rate 0.23% among 390,000; AID 743255, 2014; active means well fitted inhibition curve with a large enough effect; further: potency means the concentration at half of the fitted maximal effect; on the % scale 0 is the no-effect control and ±100 the full control effect; nearly all actives have a fitted effect of over 60% in size
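1 nM enzyme complex + cpd, 15 min RT; start with Ub-Rho 150nM final; kinetic fluorescence ex 480/em 540, 6 reads q60 s. Buffer 50mM HEPES pH 7.8, 0.5mM EDTA, 0.1 mg/ml BSA, 1mM TCEP, 0.01% Tween-20.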
D1 antagonist: Antagonist of Human D 1 Dopamine Receptor: qHTS; D(1A) dopamine receptor (Homo sapiens), P21728; activity change, negative = inhibition, % at 10 µM; HEK293 TREx D1 cells, calcium flux, dopamine EC80; hits give low values; AID 504652, 2011; hit rate 3.2% among 360,000; in the data active means activity change below about -30%; further: on the % scale 0 is the no-effect control and ±100 the full control effect
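Compound effects on dopamine-evoked calcium signalling were measured in tetracycline-induced HEK293 Trex D1 cells. Dopamine at EC80 followed a 180 s compound pre-read, and fluorescence was tracked kinetically for 180 s more.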
Active calls of the source: *; ? = inconclusive; nt = no result shown; ! = not active in a repeat. Hits are enriched below; roughly 4.4% of the tested compounds scored in any of these assays. Unless noted, no stated cut-off is given here; in the data, active means activation above about 30%; inactive means the rest.

SMILES	TRHR ag	D1 potentiator	TRHR enhancer	D1 agonist	USP1-UAF1 inh	D1 antagonist
COc1ccccc1/C=c1\sc2nc(-c3ccccc3OC)nn2c1=O	0.3	-1.3	6.7	0.7	-5.0%	-36.0*
CCOCC(=O)N1CCN(c2ccc(F)cc2)CC1	0.0	-2.4	0.4	1.2	0.3%	13.0
CCOc1ccc(NC(=O)CN(C)Cc2ccc3c(c2)OCO3)cc1S(=O)(=O)N1CCCC1	-0.7	-5.5	-13.0	-0.1	-12.6%	-34.6*
Cc1ccccc1N(CC(=O)NCc1ccco1)C(=O)CCC(=O)Nc1nccs1	-0.1	-3.1	-1.4	3.3	-16.0%	-32.4*
CCc1ccc2nc(SCC(=O)N(CC)CC)c(C#N)cc2c1	-0.1	-8.2	1.6	1.0	-24.5%	-45.6*
COCCCNC(=O)C1CCN(Cc2cc3ccccc3n2Cc2cccc(Cl)c2)CC1	0.0	-2.9	25.6	3.2	-31.8%	-20.1
Cc1c(C(=O)NCc2ccccc2)sc2nc3n(c(=O)c12)CCCCC3	14.4	-1.2	9.9	45.0*	-11.5%	0.2
CC1CCCCN1Cc1c(O)ccc2c(=O)c(-c3ccc(Cl)cc3)c(C(F)(F)F)oc12 (centres undefined)	0.0	-1.9	3.2	-0.3	-13.5%	3.8
CCOC(=O)c1c(C)[nH]c(CCC(=O)NCc2ccc(CC)cc2)c1C	-0.2	-3.2	-5.9	0.2	-8.5%	-4.0
COc1ccc2c(CC(=O)Nc3cccc(S(=O)(=O)N4CCOCC4)c3)coc2c1	0.0	-11.4	-20.3	0.6	-14.4%	-87.4*
COc1ccccc1NC(=O)c1nnn(Cc2ccccc2)c1NC(=O)C(F)(F)F	-0.1	7.8	-1.8	1.5	-16.3%	-1.2
COc1cc(-c2cc3n(C)c(C)c(CCC(=O)O)c(=O)n3n2)cc(OC)c1OC	-0.2	5.8	14.0	-0.4	?	-18.7
O=C(CC(c1cccs1)N1Cc2ccccc2C1=O)Nc1ccc(F)c(Cl)c1 (centres undefined)	1.6	-3.2	-5.8	9.3	-7.9%	-16.3
O=C(CSc1nnnn1-c1ccccc1)CC(=O)Nc1ccc(Cl)cc1	-0.2	-4.5	-3.2	6.9	1.7%	-33.9*
O=C(c1cccc(OC2CCN(Cc3cc(F)cc(F)c3)CC2)c1)N1CCCC1	-0.1	0.3	0.2	2.0	-5.1%	-10.7
CC(C)(C)c1ccc(C(=O)NCC(=O)OC(C(=O)Nc2cc(C(F)(F)F)ccc2Cl)c2ccccc2)cc1 (centres undefined)	0.6	12.2	-11.4	2.5	nt	-11.1
Oc1ccc(Br)cc1C1C=C(c2ccc3c(c2)OCO3)NC(c2ccc(F)c(Br)c2)N1 (centres undefined)	2.1	-3.0	-3.4	19.1	nt	-24.3
CNc1snc(C)c1C(=O)OC(C)C(=O)Nc1ccccc1 (centres undefined)	-0.2	-5.7	8.3	8.8	-24.1%	-32.0*
CCn1cc(C(=O)NC2CCCc3c2cnn3-c2cccc(C)c2C)cn1 (centres undefined)	-1.2	-7.0	-4.3	40.4*	nt	-20.6
CC(Cc1cccnc1)NC(=O)c1cc(COc2c(F)cccc2F)on1 (centres undefined)	-0.1	2.5	3.6	4.8	-16.5%	6.3
COc1ccc(CN(C)CC(O)COc2ccc(-c3ccccc3)cc2)cc1OC (centres undefined)	1.8	-5.8	11.5	42.7*	-23.5%	-6.2
CCN(CC)C(=O)CC(c1cc(OC)c(OC)c(OC)c1)c1c(OC)cc(OC)c2c(-c3ccccc3)cc(=O)oc12 (centres undefined)	-0.1	-9.4	3.1	1.7	-7.6%	-100.4*
Cc1ccc(CNC(=O)c2nn(-c3ccc(Cl)cc3)nc2CO)cc1	-1.4	0.3	0.2	2.0	-15.2%	-7.0
O=C(CSc1ccc(Cl)cc1)N/N=C/c1ccc([N+](=O)[O-])o1	0.4	-10.8	-2.2	8.7	-22.6%	-33.6*
CCN(c1ccccc1)S(=O)(=O)c1ccc(C(=O)Nc2cccc(C)n2)cc1	1.0	-8.0	-3.6	5.1	-3.7%	-35.2*
SMILES	TRHR ag	D1 potentiator	TRHR enhancer	D1 agonist	USP1-UAF1 inh	D1 antagonist
O=C(NCc1cccs1)C1CCCN(c2nc3ccccc3o2)C1 (centres undefined)	1.0	-3.7	-15.9	1.4	-12.1%	-45.9*
Cc1cccc(C(=O)N2CCc3cc(CNS(=O)(=O)c4ccc(F)c(Cl)c4)ccc32)c1	-0.5	3.2	-1.4	5.8	?	20.2
CCn1c(C)c2c([n+]1CC)CC(C)(C)CC2=O	0.4	-3.7	2.9	-0.9	-0.2%	-2.3
COC(=O)c1scc(C)c1NC(=O)/C=C/C(=O)O	0.2	-4.2	-1.9	2.4	-2.9%	-47.0*
O=[N+]([O-])c1cccc(N=Cc2ccccc2)c1	nt	nt	nt	nt	4.9%	nt
O=C(CC1Sc2ncnn2C1=O)Nc1ccccc1 (centres undefined)	-0.6	-2.4	30.3*	0.6	-0.9%	0.9
COc1ccc(/C=C/C(=O)c2ccc(C(=O)/C=C/c3ccc(OC)c(OC)c3)cc2)cc1OC	8.7	-3.8	-0.9	27.4	-9.3%	-18.7
COc1cc(C2/C(=C(\O)c3ccc4c(c3)OCCO4)C(=O)C(=O)N2Cc2ccco2)cc(OC)c1OC (centres undefined)	0.3	-8.1	-1.1	1.2	-24.2%	-33.1*
Clc1ccc(-c2cc(COc3ccccc3)on2)cc1	2.9	5.1	14.3	35.2*	-12.7%	11.2
COc1cccc(NC(=O)CSc2nc(C)c(Cc3ccccc3)c(=O)[nH]2)c1	-1.0	-0.7	-3.6	1.9	-19.7%	-72.8*
NC1=NC(=O)/C(=C/c2ccsc2)S1	0.3	-1.1	5.3	0.8	-11.4%	-33.5*
Cc1noc(C)c1C(=O)Nc1nc(-c2cc(F)ccc2F)cs1	0.0	-2.7	0.9	1.9	-4.0%	-32.0*
Cc1cc2oc(C(=O)Nc3c(C(=O)Nc4ccccc4)oc4ccccc34)cc(=O)c2cc1C	-1.0	-0.6	3.0	2.7	2.3%	-42.9*
O=C(COC(=O)CCc1nc2ccccc2s1)Nc1cccc(S(=O)(=O)N2CCOCC2)c1	-1.5	-6.8	0.1	4.2	-16.4%	-43.6*
COc1ccc(CNc2ncc(-c3ccc(F)cc3)n2C)cc1OC	0.5	-9.9	25.2	3.0	-9.2%	-41.3*
